# Screens from PubChem.
# RORgamma inh – inhibitors of mouse ROR gamma transcriptional activity. P51450. Drosophila S2 Gal4-RORgamma UAS-luciferase reporter, 20 h. Potency, µM (titrated, usually from 53.6 µM), inactives show top-dose activity change, negative = inhibition, most hits filed as inhibitors. 310,000 compounds, 5.4% hits. AID 2551; note: potency is the fitted concentration of half-maximal effect; nearly all actives have a fitted effect of over 60% in size
# Target sequence (P51450 whole entry, looked up, the tested form may be a part): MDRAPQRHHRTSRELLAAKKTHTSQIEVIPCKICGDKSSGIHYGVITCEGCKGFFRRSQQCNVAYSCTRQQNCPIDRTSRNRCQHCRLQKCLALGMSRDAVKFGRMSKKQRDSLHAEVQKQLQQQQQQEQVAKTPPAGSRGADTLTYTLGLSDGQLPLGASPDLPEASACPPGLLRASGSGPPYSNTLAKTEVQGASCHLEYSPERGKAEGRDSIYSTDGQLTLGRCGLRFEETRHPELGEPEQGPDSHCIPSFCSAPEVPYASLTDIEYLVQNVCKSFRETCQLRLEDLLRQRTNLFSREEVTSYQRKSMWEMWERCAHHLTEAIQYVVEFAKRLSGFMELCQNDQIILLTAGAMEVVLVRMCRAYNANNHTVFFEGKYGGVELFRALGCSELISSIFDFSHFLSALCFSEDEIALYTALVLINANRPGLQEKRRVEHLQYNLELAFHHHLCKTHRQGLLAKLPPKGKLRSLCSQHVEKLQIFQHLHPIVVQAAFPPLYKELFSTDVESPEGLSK
#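 In this cell-based reporter format, copper sulfate (700 uM final) drives Gal4–ROR gamma fusion expression from a metallothionein promoter in Drosophila Schneider cells; compounds preincubated 1 hr, reporter read after 20 hr at ambient temperature.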
# ELG1 repair inh – blocks ELG1-dependent DNA repair in HEK293T cells; HEK293T ELG1-luciferase reporter, luminescence, 16 h; DNA damage induced by 5-fluorouridine; Potency, µM (titrated, usually from 46.1 µM), inactives show top-dose activity change, negative = inhibition, most hits filed as inhibitors; 330,000 compounds, 2.3% hits; AID 504467; note: potency is the fitted concentration of half-maximal effect; nearly all actives have a fitted effect of over 55% in size
#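 5-Fluorouridine DNA damage + compound/DMSO, 2,000 cells/well, 16 h, 37 °C/5% CO2. ONE-Glo, 30 min RT, luminescence. Readout = decrease in reporter signal.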
# VP16 counter – inhibits Gal4-VP16 luciferase reporter, ROR gamma counter-screen; 310,000 compounds, 3.5% hits; Potency, µM (titrated, usually from 53.6 µM), for inactives: at the highest dose activity, negative = inhibition, hits mostly inhibitors; Drosophila S2 Gal4-VP16 UAS-luciferase, luminescence, 20 h;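 note: Gal4-VP16 expression switched on by copper sulfate through the metallothionein promoter; potency is the fitted concentration of half-maximal effect; nearly all actives have a fitted effect of over 50% in size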
# TDP1 cell CPT – growth inhibition of DT40 Tdp1-/-;hTDP1 cells with camptothecin (screen for TDP1 inhibitors). chicken DT40 Tdp1-/-;hTDP1 cells + 20 nM CPT, ATP luminescence, 48 h. Potency, µM (doses to about 46.2 µM), for inactives: at the top dose activity change, negative = growth inhibition, hits mostly inhibitors. 420,000 compounds, 12% hits; note: potency is the fitted concentration of half-maximal effect; nearly all actives have a fitted effect of over 55% in size
#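 Chicken DT40 Tdp1-/- cells stably complemented with human TDP1 were seeded at 400 cells/well in medium containing 20 nM camptothecin, exposed to pin-transferred compounds, and grown at 37 °C for at least 48 hr. Viability was read as ATP luminescence.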
# IL-1B inflam inh – blocks inflammasome-driven IL-1 beta release | 360,000 compounds, 4.7% hits | activity change, % at 57.5 µM | THP-1 LPS/ATP IL-1B secretion, AlphaLISA, 16 h; active compounds read low | AID 743279; in the data active = activity change below about -50%; inconclusive = mostly about -30% to -49%
#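 Secreted IL-1B measured by AlphaLISA bead assay after 16 h compound exposure of THP-1 cells; compounds (final up to 57.5 uM) added 1 h before LPS (250 ng/mL) and ATP (1.25 mM) stimulation; lower signal means less secretion.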
# DT40 TDP1 no CPT – qHTS for Inhibitors of human tyrosyl-DNA phosphodiesterase 1 (TDP1): qHTS in cells in absence of CPT | DT40 Tdp1-/- hTDP1 cells, no CPT, ATP luminescence, 48 h | Potency, µM (series often up to 46.2 µM), for inactives: at the highest dose activity change, negative = growth inhibition, most hits filed as inhibitors | 420,000 compounds, 15% hits | AID 686978, 2013; note: potency is the fitted concentration of half-maximal effect; nearly all actives have a fitted effect of over 55% in size
#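 Stably hTDP1-transfected Tdp1-null chicken DT40 cells were treated with library compounds minus camptothecin and grown for at least 48 hr at 37 °C, after which cellular ATP was quantified by luminescence.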
# Numbers without * were called inactive; i = inactive; ? = inconclusive; . = no result given; [ ] = remark or other dose. Most compounds without a hit are left out; they make up all but 21% or so of the library. Unless noted, calls come from the whole dose curve; as a rule, active = well fitted curve in the direction sought with a large enough effect; inconclusive = small, poorly fitted or top-dose-only effect, or another doubt; inactive = no such curve, though single readings can be large; an effect the other way counts as inactive or inconclusive. % is set by controls: 0 for no effect and ±100 for the full control effect.
SMILES,RORgamma inh,ELG1 repair inh,VP16 counter,TDP1 cell CPT,IL-1B inflam inh,DT40 TDP1 no CPT
Cc1cc(NC(=O)CCNS(=O)(=O)c2cccc3nsnc23)ccc1Br,.,.,.,-24.7%,.,-11.6%
Cc1cc(C)c2nc(NCc3ccccc3O)sc2c1,32.5%,?,0.4%,?,0.0,-22.7%
COCCCNC(=O)c1cc2c(=O)n(C)c3ccccc3c2n1C,-4.1%,?,-12.0%,18.4µM*,-4.3,?
Cc1ccc2c(c1)cc(CN(Cc1ccco1)C(=O)COc1ccccc1)c1nnnn12,?,20.6µM*,-8.1%,?,?,23.1µM*
N#C/C(=C\c1ccccc1C(F)(F)F)C(=O)Nc1ccccc1,-11.2%[10 µM],2.5%,3.4%,-26.3%,-69.7*,-12.0%
CCOC(=O)c1cc(C)sc1NC(=O)CCC(=O)O,20.4%,11.2%,8.9%,-26.6%,0.0,-17.2%
CCOC(=O)[C@]12CCC=C1N(CCC1=CCCCC1)C(=O)[C@H](CC(=O)N1CCSCC1)C2,.,.,.,18.4µM*,28.2,?
CSc1nsc(SC)c1NC(=O)OCCc1ccccn1,5.1%,-0.1%,3.0%,-8.6%,16.3,2.4%
Cc1ccc(NC(=O)C(C)OC(=O)c2ccc(NS(=O)(=O)c3ccc(F)c(F)c3)cc2)cc1 (stereo unspecified),?,7.5%,-2.8%,?,?,?
Cc1cccc(NC(=O)c2cccc(S(=O)(=O)N3CCc4ccccc4C3)c2)n1,.,?,.,?,-13.2,?
COc1ccccc1C(=O)NNC(=O)Cc1ccccc1,-24.9%,1.8%,24.0%,-4.8%,18.1,-6.1%
C[C@@H]1CN([C@@H](C)CO)C(=O)CCCn2nncc2CO[C@H]1CN(C)C(=O)c1ccncc1,.,.,.,1.7%,13.5,-2.9%
Cc1ccc(S(=O)(=O)c2nc(-c3ccccc3Cl)oc2NCCCN2CCOCC2)cc1,-13.9%,-0.3%,6.2%,?,i,25.9µM*
Cc1ccc(C(=O)N/N=C/c2cc(C)n(-c3ccc(Br)cc3)c2C)cc1[N+](=O)[O-],0.398µM*,?,1.41µM*,-12.9%,-20.0,?
Cn1cc(C(=O)c2ccc(Cl)cc2Cl)cc1C(=O)N/N=C(\N)COc1ccc(F)cc1,2.24µM*,-18.8%,2.51µM*,?,-1.5,16.4µM*
COc1cc(C2c3c(-c4c(C)cc(C)cc4O)n[nH]c3C(=O)N2Cc2ccco2)cc(OC)c1OC (stereo unspecified),.,.,.,-29.6%,.,-26.6%
CCc1nc2c(OCc3ccc(Cl)cc3)cccn2c1N(C)C(=O)C1CC1,.,.,.,?,-4.9,?
O=C1/C(=C\c2ccccn2)SC(=S)N1Nc1ncc(C(F)(F)F)cc1Cl,11.2µM*,10.4%,?,-26.7%,-6.8,-28.9%
COc1ccccc1NC(=O)C(=O)/C=C(\O)c1ccccc1,?,?,?,14.6µM*,.,14.6µM*
COc1cc(NC(=O)COc2cc(C)cc3oc(=O)cc(C)c23)cc(OC)c1OC,.,.,.,-19.5%,?,?
C[C@H](CO)N1C[C@H](C)[C@H](CN(C)Cc2ccncc2)Oc2ncc(Br)cc2C1=O,.,.,.,4.2%,11.7,-0.7%
COc1ccc(N2CCN(C(=O)c3ccc(Cn4c(=S)[nH]c5ccc(N6CCOCC6)cc5c4=O)cc3)CC2)cc1,-41.8%,?,9.8%,23.1µM*,17.9,18.4µM*
O=C(Nc1ccccc1)OC1CCC2CC1CCC2OC(=O)Nc1ccccc1 (stereo unspecified),?,?,?,13µM*,?,11.6µM*
NS(=O)(=O)c1ccc(NC(=O)CN2CCc3ccccc3C2)cc1,?,-11.0%,0.8%,3.7%,8.6,-11.0%
CC(=O)Nc1ccc(C=C(C#N)c2ccc(C)cc2)cc1,.,.,.,7.8%,15.7,?
SMILES,RORgamma inh,ELG1 repair inh,VP16 counter,TDP1 cell CPT,IL-1B inflam inh,DT40 TDP1 no CPT
COCCNC(=O)c1cc2c(=O)n(C)c3ccccc3c2n1C,-37.3%,13.3%,-1.1%,-10.4%,-6.0,-14.4%
O=C(NC1CCCCCC1)C(=O)NC1CC1,-5.1%,18.8%,-8.4%,?,9.4,0.3%
C=CCn1c(=O)/c(=C/c2ccc(Cl)cc2)s/c1=C(/C#N)c1nnc2n1CCCCC2,-14.4%,20.6µM*,-10.3%,?,-71.6*,?
CCOc1ccc(CCNC(=O)CN2C(=O)c3cccnc3Oc3ccc(C)cc32)cc1OCC,-23.8%,?,1.4%,20.6µM*,12.3,?
O=C(Nc1ccc(Oc2ccccc2)cc1)c1csc([C@@H]2O[C@H](CO)[C@H](O)[C@H](O)[C@H]2O)n1,.,.,.,0.1%,90.9,-5.0%
CC1=CC2=NC(=O)/C(=C\c3cc(C)n(-c4ccccc4F)c3C)C(=N)N2O1,-8.6%,-25.3%,-5.7%,-16.6%,-22.1,29.1µM*
CC[C@@H](C)[C@H](NC(=O)OC(C)(C)C)c1nnc(S(=O)(=O)Cc2cc(C)ccc2C)o1,?,9.9%,?,1.3µM*,0.0,2.31µM*
CCOC(=O)C(=CNc1ccc(C(F)(F)F)cc1Cl)C(=O)OCC,-2.7%,0.0%,-13.0%,-6.4%,9.1,?
COc1ccc(CNC(=O)C(c2ccco2)N(C(=O)Cc2cccs2)c2cccnc2)cc1 (stereo unspecified),18.6%,-16.9%,-11.4%,?,0.0,?
Cc1c(Cl)cccc1NC(=O)CSc1nc(=O)[nH]c2c1CCCC2,.,.,.,20.6µM*,.,20.6µM*
CC(=O)N1CCCN(Cc2cn(-c3ccc(C)cc3)nc2-c2ccc(F)cc2)CC1,3.3%,-8.3%,-7.0%,?,-77.9*,18.4µM*
CCN(Cc1ccccc1)C(=O)CCc1nc(-c2ccc(C)cc2)no1,0.0%,?,?,29.1µM*,-0.1,23.1µM*
COC(=O)c1ccc(COC(=O)c2[nH]c(C)c(C(C)=O)c2C)o1,?,?,7.94µM*,10.3µM*,38.5,2.91µM*
Cc1c(N2C(=O)/C(=C/C3CC=CCC3)SC2=S)c(=O)n(-c2ccccc2)n1C (stereo unspecified),-37.8%,-1.7%,-12.1%,18.4µM*,-59.1*,?
Cc1cc(C(=O)Nc2ccccc2-c2nc(CNC(=O)C3COc4ccccc4O3)c(C)o2)c(C)o1 (stereo unspecified),.,.,.,5.3%[9.04 µM],.,-20.1%
